Among the data in ChEMBL document CHEMBL2218924, “A broad activity screen in support of a chemogenomic map for kinase signalling research and drug discovery” (Biochem J, 2013) are residual activity values, retold here.

The structures appear in SMILES notation.

Sequence of Mitogen-activated protein kinase 14 (Homo sapiens) (Q16539 whole entry): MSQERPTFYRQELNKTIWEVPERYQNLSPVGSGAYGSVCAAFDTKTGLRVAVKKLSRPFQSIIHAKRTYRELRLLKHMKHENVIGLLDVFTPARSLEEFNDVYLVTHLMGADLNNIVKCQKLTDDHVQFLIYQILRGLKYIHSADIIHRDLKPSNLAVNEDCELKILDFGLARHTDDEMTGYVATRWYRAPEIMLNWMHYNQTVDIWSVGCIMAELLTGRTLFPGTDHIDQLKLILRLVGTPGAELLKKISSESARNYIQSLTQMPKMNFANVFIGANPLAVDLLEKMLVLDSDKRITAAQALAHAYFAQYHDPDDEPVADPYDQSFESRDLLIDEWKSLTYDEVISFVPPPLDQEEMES

This assay has as its target Mitogen-activated protein kinase 14 (Homo sapiens) (UniProt Q16539). Conditions: at 10 µM.
Take `O=C1NC(=O)/C(=C\c2ccc3nccnc3c2)S1`: the residual activity was found to be 91%. Next, `Cc1nc2cc3nc(-c4cccs4)cnc3cc2n1C`: 112%. Turning to `c1ccc2c(-c3ccncc3)c[nH]c2c1`, the residual activity is 54%.

`COc1cc2ncnc(Nc3ccc(O)c(Br)c3)c2cc1OC`: the residual activity was determined as 14%. For the compound `CCC(=O)Nc1ccc2ncnc(Nc3cccc(Br)c3)c2c1`, the residual activity turned out to be 50%. Take `Cn1cnc2cc3c(Nc4cccc(Br)c4)ncnc3cc21`: the residual activity stood at 25%. For the compound `Cc1cc(Nc2nc(-c3ccccc3)nc3ccccc23)n[nH]1`, the residual activity was 64%. In the case of `O=C1Nc2cc(Br)ccc2/C1=C1/Nc2ccccc2/C1=N\O`, the residual activity amounted to 83%. Consider `CCN(CC)CCCCN1c2ccccc2Oc2ccc(Cl)cc21`, for which the residual activity was 84%. Regarding `Cn1nc2c3c(cccc31)C(=O)c1ccccc1-2`, the residual activity came to 90%. Turning to `Nc1nc(Nc2ccc(S(N)(=O)=O)cc2)nn1C(=S)Nc1c(F)cccc1F`, the residual activity was 53%.

For the compound `Cc1cccc(-c2[nH]c(C(C)(C)C)nc2-c2ccc3c(c2)OCO3)n1`, the residual activity turned out to be 16%. In the case of `CN(C)CCCn1cc(C2=C(c3c[nH]c4ccccc34)C(=O)NC2=O)c2ccccc21`, the residual activity was found to be 106%. The figure for `N#CC(C#N)=C(N)/C(C#N)=C/c1ccc(O)cc1` is 55%; for `COc1cc2ncc(-c3ccccc3)nc2cc1OC` it is 88%; for `Cc1cncc2cccc(S(=O)(=O)N3CCCN(C(=O)CN)C[C@H]3C)c12` it is 81%. As for `C[C@@H](N)[C@H]1CC[C@H](C(=O)Nc2ccncc2)CC1`, the residual activity was 107%. Take `COc1ccc(C(=O)Nc2sc3c(c2C(N)=O)CCCC3)cc1OC`: the residual activity came out at 100%. For `CCN(CC)C(=O)c1ccc(Nc2nc(OCC3CCCCC3)c3nc[nH]c3n2)cc1`, the residual activity is 70%. For the compound `Cc1ccc(NC2=CC(=O)c3sc(C)nc3C2=O)cc1`, the residual activity was 93%.

For `COc1cc2ncnc(N3CCN(C(=O)Nc4ccc(Oc5ccccc5)cc4)CC3)c2cc1OC`, the residual activity was found to be 79%.

As for `Nc1n[nH]c2nnc(-c3c(-c4ccccc4)nn4ccccc34)cc12`, the residual activity was 33%. On to `O=C1Nc2ccccc2/C1=C1/Nc2ccccc2/C1=N\OCCC(O)CO` (stereo not drawn), for which the residual activity was determined as 78%. `Ic1cccc(CSc2nnc(-c3ccncc3)o2)c1`: the residual activity was 79%. Consider `O=c1cc(-c2cccc3c2Sc2ccccc2S3)oc(N2CCOCC2)c1`, for which the residual activity was 99%.

For `COc1ccc(CNc2nc(N(CCO)CCO)nc3c2ncn3C(C)C)cc1`, the residual activity amounted to 89%. Next, `COc1cccc(-c2cc(=O)c3ccccc3o2)c1N`: 94%. As to `NC(=O)c1ccc2[nH]c(-c3ccc(Oc4ccc(Cl)cc4)cc3)nc2c1`, the residual activity worked out at 84%. For `CNc1cc2c(Nc3cccc(Br)c3)ncnc2cn1`, the residual activity stood at 77%. As to `c1ccc(-c2n[nH]cc2-c2ccnc3ccccc23)nc1`, the residual activity is 15%. Next, `O=C(Nc1cccc(Nc2cc(Nc3cccc(C(F)(F)F)c3)ncn2)c1)C1CC1`: 40%; `Cc1nc(-c2ccccc2)c(-c2ccncc2)o1`: 14%; `c1ccc(-c2n[nH]c3c2oc2ccccc23)cc1`: 78%.
